High-throughput results deposited in PubChem by several laboratories.
CYP2C19 activ: human CYP2C19 activators, primary screen, biochemical, luminescence | Cytochrome P450 2C19 (Homo sapiens), P33261 | recombinant CYP2C19, luciferin-H EGE luminescence; hits give high values; 0 = fully inhibited enzyme, 1 = untreated enzyme | activation factor at 5 µM | 96,000 tested, under 10 active | AID 1025, 2008;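 active means activation factor of at least 2 at 5 µM in the primary screen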;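 further: 0 = wells with 2.5 mM tranylcypromine and 1 = vehicle-only wells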
PostGolgi ctrl: growth inhibition of yeast control strain, primary screen, counter-screen for post-Golgi transport modulator project; efflux-deficient yeast background strain, growth absorbance A615, 16 h; inhibition, % at 10 µM; hit rate 5% among 98,000; AID 738, 2007
PostGolgi yeast: phenotypic screen on post-Golgi transport, primary screen; inhibition, % at 10 µM; hit rate 0.9% among 98,000; post-Golgi transport phenotypic cell assay;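 further: yeast cells grown in 1536-well plates; yeast grown about 18 h at 30C before absorbance read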
CYP2C9 activ: human CYP2C9 activators, primary screen, biochemical, luminescence; recombinant CYP2C9, luciferin-H conversion; hits give high values; factor 1 = untreated enzyme, 0 = blocked; hit rate 1.4% among 96,000; activation factor at 5 µM;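 active means activation factor of 2 or more for CYP2C9 at a 5 µM dose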;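 further: 0 = sulfaphenazole-blocked wells and 1 = vehicle-only wells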
Target sequence (P11712 whole entry, looked up): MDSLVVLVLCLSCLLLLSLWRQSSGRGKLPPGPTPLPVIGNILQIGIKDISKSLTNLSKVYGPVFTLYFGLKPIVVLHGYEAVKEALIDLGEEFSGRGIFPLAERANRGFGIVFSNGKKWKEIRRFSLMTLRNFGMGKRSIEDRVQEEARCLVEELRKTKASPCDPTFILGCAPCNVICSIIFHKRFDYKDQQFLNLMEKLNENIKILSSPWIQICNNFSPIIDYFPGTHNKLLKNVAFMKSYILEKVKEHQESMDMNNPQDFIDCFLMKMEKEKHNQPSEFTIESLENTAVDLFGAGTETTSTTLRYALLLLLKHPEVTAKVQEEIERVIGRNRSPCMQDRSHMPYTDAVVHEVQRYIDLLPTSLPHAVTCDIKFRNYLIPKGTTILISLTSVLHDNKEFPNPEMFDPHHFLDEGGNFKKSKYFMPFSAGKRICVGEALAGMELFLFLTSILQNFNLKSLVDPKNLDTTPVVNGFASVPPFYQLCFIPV
CYP2C19 inh: blockers of cytochrome P450 2C19 activity – biochemical, luminescence, ADME assay, primary screen; P33261; CYP2C19 Supersomes, luciferin-H EGE luminescence, 30 min; inhibition, % at 5 µM; hit rate 21% among 96,000;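 active means CYP2C19 inhibition above a set limit at 5 µM in the primary screen, cut at about 50% in these data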;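 further: plate controls were negative control wells for no effect and 2.5 mM tranylcypromine positive control for full effect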
CYP2C9 inh: blockers of cytochrome P450 2C9 activity – biochemical, luminescence, ADME assay, primary screen; CYP2C9 Supersomes, luciferin-H conversion; inhibition, % at 5 µM; hit rate 20% among 96,000; AID 777, 2007;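 active means blocking of liver enzyme CYP2C9 beyond about 50% at 5 µM, limit read from the data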
The depositor's hits bear a star; . = no result given. Hits are enriched below; roughly 32% of the tested compounds scored in any of these assays. Unless noted, no stated cut-off is given here; in the data, active means inhibition above about 30%; inactive means the rest.

SMILES | CYP2C19 activ | PostGolgi ctrl | PostGolgi yeast | CYP2C9 activ | CYP2C19 inh | CYP2C9 inh
COc1ccc(NC(=O)c2ccc(CN3CCN(c4ccccc4)CC3)cc2)cc1OC | 0.9 | -0.1 | -5.3 | 0.8 | 7.4 | 16.9
COc1ccc(N2CCN(c3nc(Nc4ccc(F)cc4)nc(OC)n3)CC2)cc1 | 1 | -10.3 | -3.6 | 0.9 | 0.8 | 14.7
N#C/C(=C(/O)COC(=O)c1ccc2c(c1)OCCO2)c1nc2ccccc2[nH]1 | 0.4 | 0.3 | 2.9 | 0.2 | 59.6* | 76.1*
CC(NC(=O)c1ccccc1NS(C)(=O)=O)c1ccccc1 (stereo not given) | 0.4 | 0.0 | 5.1 | 0.3 | 61.7* | 73.1*
COc1ccc(S(=O)(=O)N/N=C(/C)c2cccc(NC(=O)c3ccccc3Cl)c2)cc1 | 0 | -0.4 | -6.8 | 0 | 97.2* | 95.1*
C=CCNC(=S)N/N=C/c1ccc(OCc2ccccc2Cl)cc1 | 1.1 | 2.1 | -0.2 | 0.8 | -13.6 | 17.2
Cc1cc(C)cc(OCC(=O)Nc2cccc(-c3nnc(-c4ccco4)o3)c2)c1 | 0.3 | 27.2 | -0.9 | 0.2 | 67.2* | 79.6*
COc1ccccc1C1NC(=O)CS1 (stereo not given) | 1 | 7.4 | 4.0 | 1.1 | -4.8 | -11.2
O=C(CSc1nnc(C2CC2)n1Cc1ccccc1)N1CCN(S(=O)(=O)c2ccccc2)CC1 | 0.6 | 2.7 | 4.7 | 0.5 | 38.7 | 45.5
Cc1ccc(-n2ncc3c(=O)n(CC(=O)OCc4ccccc4)cnc32)cc1 | 0.5 | 35.6* | -1.9 | 0.6 | 48.3 | 42.9
CC1CC(C)CN(C(=O)Cn2c(=O)n(CCCCC(=O)NC3CCCC3)c(=O)c3ccccc32)C1 (stereo not given) | 0.7 | 17.3 | 19.6 | 0.3 | 32.7 | 73.5*
N#CC1=C(S)N=C(N)C(c2nc(-c3ccccc3)cs2)C12CCCC2 (stereo not given) | 0.1 | 4.8 | -9.2 | 0 | 86.3* | 98.4*
COCCN=C1Sc2nc3ccc(C)cc3cc2CN1Cc1ccco1 | 0.4 | 4.2 | 5.0 | 0.3 | 58.8* | 68.4*
Cc1cc(=O)[nH]c2n[nH]c(-c3ccccc3)c12 | 0.2 | -0.5 | 1.9 | 1.1 | 78.2* | -14.7
CCCCN(CC)C(=O)c1n[nH]c(=O)c2ccccc12 | 1.3 | -7.8 | 12.4 | 0.7 | -25.2 | 25.8
Cn1c(=O)c(=O)n(C)c2cc(S(=O)(=O)Nc3ccc4c(c3)OCCO4)ccc21 | 1 | -3.7 | -3.6 | 0.5 | -1.5 | 53.6*
O=C(O)CNCC1COc2ccccc2O1 (stereo not given) | 1 | 8.0 | -1.2 | 0.9 | 1.2 | 7.7
O=C(NCCNC1CCN(Cc2ccccc2)CC1)c1cccs1 | 1 | -7.0 | -9.9 | 0.9 | -2.1 | 6.8
Cc1cc(C)nc(NS(=O)(=O)c2ccc(NC(=S)NC(=O)C(C)(C)C)cc2)n1 | 1 | -1.6 | -2.2 | 0.8 | -2.9 | 21.2
Cc1oc(C(C)(C)C)cc1C(=O)Nc1cccc(/C=C/C(=O)O)c1 | 0.9 | 10.3 | -4.4 | 0.8 | 5.8 | 15.2
CCn1c2ccccc2c2nc3cc(OC)c(OC)cc3nc21 | 0.8 | 23.7 | 23.5 | 0.5 | 19.3 | 45.8
O=S(=O)(Nc1cccc2nsnc12)c1ccccc1 | 0.3 | 11.0 | -0.8 | 0.1 | 71.4* | 85.8*
CC(Oc1ccccc1)C(=O)N1CCCc2ccccc21 (stereo not given) | 0.1 | 20.6 | 2.0 | 0.4 | 90.8* | 55.5*
CCN(CC)CC(=O)n1c2c(c3ccccc31)CCCC2 | 0.6 | 0.9 | -5.8 | 1.2 | 37.2 | -15.7
Cc1cccc(NC(=S)NNC(=O)c2csc3c2CCCC3)c1 | 0.7 | 21.7 | -12.8 | 1.1 | 29.6 | -12.7
O=C1Nc2ccccc2C(O)(C(=O)NC2CC2)N1c1ccc(Cl)c(Cl)c1 (stereo not given) | 0.9 | 0.5 | 1.6 | 1 | 7.4 | -3.7
O=C(O)c1ccnc(C(=O)O)c1 | 1.1 | 21.6 | 16.6 | 1.1 | -11.7 | -8.8
O=S(=O)(N1CCOCC1)n1cnc2ccccc21 | 0.8 | -6.2 | -5.4 | 1 | 24.9 | -3.7
